Screening data (PubChem BioAssay)
The entries come from a sample that favours hits as a whole.
Pf Dd2 growth = Plasmodium falciparum Dd2 growth inhibition | P. falciparum Dd2 growth, SYBR Green, 72 h | Potency, µM (series often up to 28.9 µM), for inactives: at the top dose activity, negative = inhibition, actives largely listed as inhibitors | actives 4.3% (n = 120,000) | AID 1347417; active = well fitted inhibition curve with a large enough effect;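 also: plate controls were DMSO vehicle for no effect and reference drug for full effect; nearly all actives have a fitted effect of over 65% in size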
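Readout: SYBR Green fluorescence, 485 nm excitation, 535 nm emission, after ~16 h lysis at 37C. Before that, Dd2-infected red cells (2.5% hematocrit) grew 72 h with compound, 29 uM top final concentration.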
An asterisk follows results filed as active; i = inactive; [ ] = dose if it differs, or a comment. Potency is read from the fitted curve at half-maximal effect.

SMILES	Pf Dd2 growth
O=C(CSc1nncn2c1cc1occc12)Nc1ccc(F)c(Cl)c1	-30%
CCOc1ccc(Nc2oc(/C=C/c3ccc(OC)c(OC)c3)nc2C#N)cc1	i
CC(=O)NC1(C)CCN(Cc2cnc(-c3cccc(F)c3)s2)CC1	i
Cc1ncsc1CN1C(=O)CO[C@H](c2ccc(NC(=O)c3ccccc3)cc2)[C@H]1CO	-18%
O=C1CCN(S(=O)(=O)c2ccccc2)CCCN(Cc2ccc3cc[nH]c3c2)CCN1	5µM*
CCOC(=O)Cn1c(C2CC(=O)N(c3ccc(C)cc3)C2)nc2ccccc21 (stereo not given)	37%
Cc1ccccc1CNC(=O)c1ccc(CSc2nc3cccnc3n2Cc2ccccc2)cc1	-16%
O=C(c1ccc(F)cc1)N1CCc2nc(-c3ccc(Cl)cc3)nc(-c3ccccc3)c2C1	i
CCn1ncc(CN2CCCN(Cc3ccncc3)C(c3ccccc3)CC(=O)NCC2)c1C (stereo not given)	-4%
COc1ccccc1CC(=O)N1CCCc2ncc(C(=O)N3CCCC[C@@H]3c3ccccc3)cc21	11µM*
Cc1ccc(CNC(=O)C(C)C2CCOCC2)cc1C (stereo not given)	15%
COCC(=O)N1CCCN(C(=O)CSc2ccncc2)CC1	-1%
COc1cccc(-c2cc(-c3cn[nH]c3)c3cncn3c2)c1	i
Cc1ccc(-c2cc3c(ccn3C(C)C)c(C(=O)NCc3c(C)cc(C)[nH]c3=O)n2)cn1	7.1µM*
COc1ccc(-c2nc(-c3ccccc3)nc3c2CN(C(=O)C2CC2)CC3)cc1	11µM*
COCCN(C)C(=O)c1cn(C2CN(C(=O)NCc3ccc(C)cc3)C2)nn1	28%
COc1ccc(CC(=O)Nc2ccc3c(c2)CN(CCOc2ccccc2)C(=O)C(C)O3)cc1 (stereo not given)	i
CNC(=O)c1cccc2c1CCN2C(=O)Nc1ccc(C)cc1	i
CC1(C)[C@H]2CC[C@@H](CNC(=O)c3cncc(Br)c3)[C@@H]1C2	-21%
CN(C)C1CCN(C(=O)C2(N(C)CCc3ccccc3)Cc3ccccc3C2)C1 (stereo not given)	5µM*
CCc1ccccc1N(C)C(=O)C1CCCN(c2ncnc3c2nc2n3CCCCC2)C1 (stereo not given)	7.9µM*
CCc1cccc(C)c1NC(=O)CN1C(=O)NC2(CCC(C)CC2)C1=O (stereo not given)	4%
CCCOC(=O)c1c(NC(=O)c2nc3ncccn3n2)sc(C(=O)OCC)c1C	2.8µM*
CC(C)Cn1nc2n(c1=O)CCN(S(=O)(=O)c1cccs1)CC2	-7%
COc1ccc(Cn2c(=O)c(-c3noc(C)n3)c3n(c2=O)CCCC3)cc1F	-15%
SMILES	Pf Dd2 growth
COc1ccc(C(=O)NC[C@@H]2C=C(C)[C@H](CC(=O)N3CCN(C(C)=O)CC3)C[C@H]2C(C)C)cc1	-17%
O=C1CCC(C(=O)N2CCN(c3ccncc3)CC(O)C2)=NN1 (stereo not given)	-7%
Cc1cc(CN2CC(Oc3ccc(F)cc3F)C2)no1	5%[44.1 µM]
Cn1cnc(S(=O)(=O)N2CCCCCCNC(=O)[C@@H]3CCC[C@@H]32)c1	-1%
CCc1ccc(S(=O)(=O)c2nnn3c2nc(N2CCC(C)CC2)c2cc(Cl)ccc23)cc1	i
CN(C)C(=O)c1nc(-c2ccc(S(C)(=O)=O)cc2)c2cnccn12	-3%
CC(=O)NC[C@@H]1C=C(C)[C@H](Cc2nc3ccccc3[nH]2)C[C@H]1C(C)C	-24%[44.1 µM]
O=C(c1ccc2c(c1)OCO2)N1CCN2C(=O)N(Cc3ccc(F)cc3)C[C@H]2C1	-11%[44.1 µM]
CC(C)COc1ccc(C2=NC(c3ccncc3)=Nc3ccc(F)cc3N2)cc1	-2%
O=C(N[C@@H]1CCN(C(=O)CCc2ccccc2F)C[C@H]1O)c1ccccn1	-2%
CC(C)CCC(=O)N1CC(C(=O)N(C)C)C2(CCOCC2)C1 (stereo not given)	7%
CNC(=O)N1CC(c2noc(C3CCCN3C(=O)c3ccc(C)s3)n2)C1 (stereo not given)	-12%
CCOC(=O)C1CCN(c2nc3c(S(=O)(=O)c4ccccc4)nnn3c3ccc(Cl)cc23)CC1	8.9µM*
COCC1CN(C)CC12CCN(Cc1ccc(OC)cc1)CC2 (stereo not given)	i
COc1ccccc1N1CCN(C(=O)C[C@@H]2O[C@H](CNS(=O)(=O)c3ccc(Cl)cc3)[C@@H](O)[C@H]2O)CC1	-1%
O=C(Nc1cccc(Cl)c1)C1CCc2sc(C(=O)N3CCCC3)cc2C1 (stereo not given)	i
O=C(c1ccc(Cn2cnnn2)cc1)N1CCC2(CC1)[C@H](O)C[C@@H]2OCCO	-15%
COC(=O)[C@@H]1Cc2c([nH]c3ccccc23)[C@H]2C[C@@H](NCCc3cnc[nH]3)C[C@@H](c3ccccc3F)N21	i
O=C(NCCCN1CCCCCC1)c1ccc(CC2CCN(C(=O)C3CC3)CC2)cc1	i
CCc1ccc(-n2nc(C)c3c(C)cc(=O)n(CC(=O)N(CC)Cc4ccccc4)c32)cc1	8.9µM*
Clc1cccc(Nc2cnc3ccc(N4CCOCC4)nn23)c1	-9%[44.1 µM]
CCc1ccc(CNC(=O)c2cc3cn(C4CCCC4)cc3s2)cc1	i
COc1ccc(-c2n[nH]c3c2CC(=O)N(CC2CC2)C3)cc1OC	2%[44.1 µM]
CCCN1CCN(C(=O)c2cc(-c3ccc(F)cc3)cn2CC)CC1	-20%
CCN1C(=O)C2(CCN(S(=O)(=O)c3ccc4c(c3)CCCC4)CC2)c2ccccc21	2%
SMILES	Pf Dd2 growth
COc1ccc(OC)c(NC(=O)CN2C(=O)c3ccccc3Sc3ccc(C(=O)N4CCCC4)cc32)c1	10µM*
COc1ccc(OC2CCN(C(C)=O)CC2)c(C(=O)NCCc2c(C)n[nH]c2C)c1	-34%
O=c1c2c(CO)c(-c3ccccc3)nn2ccn1Cc1cc(F)ccc1F	-13%
CSc1ccc(NC(=O)N2CCC(N(CCC(C)C)C3CCOCC3)CC2)cc1	i
CCOC(=O)c1ccc(Nc2cc(-c3ccccc3)nc(C)n2)cc1	-24%
COc1ccc(C(=O)N2CCC3(CC2)NC(=O)N(c2ccccc2Cl)N3)cc1	-2%
Cc1ccc(OCc2nc(C3CCCN3C(=O)CCn3nc(C)cc3C)no2)cc1 (stereo not given)	-5%
NC(=O)[C@@H]1CCCN1CC[C@H]1CN(C(=O)NC2CCCCC2)CC[C@H]1CC(=O)O	29%[44.1 µM]
O=C(CC1CCCC1)N1CCC(Cc2nc(-c3ccc(F)cc3)no2)CC1	8%
COc1cccc(CN2C[C@@H](CO)[C@H](c3ccccn3)C2)c1OC	-27%
CC(C)N[C@@H]1CC[C@@H]1NC(=O)c1ccc(C(F)(F)F)cc1C(F)(F)F	i
COc1cccc(CN2CC[C@@H]3C(=O)NCCCCCCN(Cc4ccncc4)[C@@H]3C2)n1	4µM*
CC(C)OCCCNc1ncnc2sc3c(c12)CCCC3	i
COc1ccc(-n2nc(C3CCN(C(=O)c4ccccc4Cl)CC3)[nH]c2=O)cc1	i
CCOc1ccccc1C1NC(=O)N(CC(=O)Nc2c(C)cccc2CC)C2=C1C(=O)OC2 (stereo not given)	i
Cc1ccc(Nc2c(-c3ccccc3O)nc3cc(C)ccn23)cc1	5.6µM*
CN1C(=O)C(Cc2nc(-c3ccc4nc[nH]c4c3)no2)N(C)C1=O (stereo not given)	-13%
CCOCCCNC(=O)N1CCOc2ccc(CN3CCc4ccccc4C3)cc2C1	-5%
CCN(CC)CCNC(=O)c1ccc2c(c1)sc1nc(-c3ccc(F)cc3)cn12	3.2µM*
CC(C)Cc1cc(C(=O)N[C@H](C2CCNCC2)C2CC(O)C2)nc(N)n1 (stereo not given in full)	3%
